14 compounds from PubChem BioAssay (NCI) can be followed below.

The panel holds about 83,000 compounds, 20% with a hit somewhere; the sample as a whole holds those more often.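 Step 1: grow cells in 96-well plates. Step 2: add test compound at a single concentration. Step 3: incubate 48 h. Step 4: record percent growth.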 Unmarked numbers belong to inactive results. Calls of active or inactive are those of the source. How the source made its calls: active means growth percent below 10; inactive means the rest.

Some test systems named below: SR leukemia; RPMI-8226 leukemia; OVCAR-8 ovarian; OVCAR-5 ovarian; OVCAR-4 ovarian; SK-OV-3 ovarian; IGROV1 ovarian; OVCAR-3 ovarian; HS 578T breast; NCI/ADR-RES ovarian.
What all share (assay): NCI-60 one-dose screen, 48 h (100 = growth as untreated, 0 = no growth, -100 = all killed)
Details in all cases: 10 µM unless noted

For `N#CC1=C(N)Oc2c(ccc3ccccc23)C1c1ccccc1` (stereo not given), the growth in the test with SR leukemia is 15.2%; in the test on RPMI-8226 leukemia, 8.06% (active); with OVCAR-8 ovarian it was 7.27% (active); with OVCAR-5 ovarian, 33.8%; in the test on OVCAR-4 ovarian, 50.3%; in the test with SK-OV-3 ovarian, 12.7%. The growth is 27.2% in the test with IGROV1 ovarian, -2.34% (active) with OVCAR-3 ovarian, 28.8% in the test with HS 578T breast and 2.65% (active) in the test on NCI/ADR-RES ovarian.

As to `COc1ccc2c(c1)N(CCO)C1=C(C(=O)OC1)C2c1cccc(F)c1` (stereo not given), the growth in the test on SR leukemia was 16%; in the test with RPMI-8226 leukemia it was 21.3%; in the test with OVCAR-8 ovarian, 11%; in the test with OVCAR-5 ovarian, 44.6%; with OVCAR-4 ovarian, 51.5%; in the test on SK-OV-3 ovarian, 23.2%. Also, the growth is 34.5% in the test on IGROV1 ovarian, -16.7% (active) in the test with OVCAR-3 ovarian, 34.2% in the test on HS 578T breast and 15.6% in the test with NCI/ADR-RES ovarian.

Regarding `C=CCN=c1sc2c(n1NC(=O)c1cc3ccc1CCc1ccc(cc1)CC3)C(=O)c1ccccc1C2=O`, the growth in the test with SR leukemia was -8.54% (active); with RPMI-8226 leukemia it was -27.7% (active); with OVCAR-8 ovarian, 5.6% (active); in the test with OVCAR-5 ovarian, -65.7% (active); with OVCAR-4 ovarian, -96.3% (active); with SK-OV-3 ovarian it was 55.7%. Besides, the growth in the test with IGROV1 ovarian was -20.5% (active); with OVCAR-3 ovarian, -26.4% (active); in the test on HS 578T breast, -9.43% (active); in the test on NCI/ADR-RES ovarian it was -12.8% (active).

Consider `O=C(Nc1nc2cc(C(=O)N3CCN(C(c4ccccc4)c4ccccc4)CC3)ccc2o1)c1ccc(NC2CCCCC2)c([N+](=O)[O-])c1`, for which the growth is 49.1% in the test with SR leukemia; 40.1% in the test on RPMI-8226 leukemia; 37.8% in the test on OVCAR-8 ovarian; 72.5% in the test on OVCAR-5 ovarian; 38.8% in the test with OVCAR-4 ovarian; 73.8% in the test with SK-OV-3 ovarian. Further, the growth in the test on IGROV1 ovarian was 51.1%; in the test on OVCAR-3 ovarian, 52.8%; in the test on HS 578T breast, 76%; with NCI/ADR-RES ovarian it was 35.3%.

With `CC1CCN(CCOc2ccc(CNc3ccc4nc(CCC5CCCCC5)[nH]c4c3)cc2)CC1`, the growth was 14.4% in the test on SR leukemia; -15.7% (active) with RPMI-8226 leukemia; 43.1% in the test on OVCAR-8 ovarian; 59.9% with OVCAR-5 ovarian; 50.4% in the test on OVCAR-4 ovarian; 80.4% in the test with SK-OV-3 ovarian. Moreover, the growth is 43.1% in the test with IGROV1 ovarian, 66.3% in the test with OVCAR-3 ovarian, 27.5% in the test with HS 578T breast and 51% with NCI/ADR-RES ovarian.

With `N#Cc1c(-c2ccc(Cl)cc2)nc(NN2C(=O)c3ccccc3C2=O)nc1N1CCOCC1`, the growth in the test on SR leukemia is 84%; with RPMI-8226 leukemia, 105%; in the test with OVCAR-8 ovarian it was 102%; in the test with OVCAR-5 ovarian, 102%; in the test on OVCAR-4 ovarian, 98.7%; in the test with SK-OV-3 ovarian, 106%. In addition, the growth in the test with IGROV1 ovarian was 109%; in the test with OVCAR-3 ovarian, 113%; in the test on HS 578T breast, 101%; in the test on NCI/ADR-RES ovarian it was 107%.

In the case of `CCCCCN1C(=O)/C(=c2\sc3n(c2=O)C2C(NN=3)N(CC)C(=O)N2CC)c2ccccc21` (stereo not given), the growth was 1.69% (active) in the test with SR leukemia; 8.52% (active) in the test with RPMI-8226 leukemia; -53.2% (active) in the test with OVCAR-8 ovarian; -4.09% (active) in the test on OVCAR-5 ovarian; -56.7% (active) with OVCAR-4 ovarian; 13.3% in the test with SK-OV-3 ovarian. Further, the growth with IGROV1 ovarian was 2.27% (active); in the test on OVCAR-3 ovarian, -74.5% (active); in the test with HS 578T breast, -17.6% (active); in the test on NCI/ADR-RES ovarian it was -11.1% (active).

Consider `[O-]/[N+](=C\c1ccc(-n2cc(Cc3ccccc3Cc3cn(-c4ccc(/C=[N+](/[O-])c5ccccc5)cc4)nn3)nn2)cc1)c1ccccc1`, for which the growth in the test with SR leukemia is 95%; in the test on RPMI-8226 leukemia, 103%; in the test with OVCAR-8 ovarian, 103%; in the test on OVCAR-5 ovarian, 112%; in the test on OVCAR-4 ovarian it was 99.3%; with SK-OV-3 ovarian, 106%. For the same compound, the growth was 95.4% in the test on IGROV1 ovarian, 102% in the test on OVCAR-3 ovarian, 110% in the test with HS 578T breast and 97.6% in the test on NCI/ADR-RES ovarian.

Turning to `COc1cc2oc(-c3cccc(NC(=O)c4ccccc4)c3)cc(=O)c2c(OC)c1OC`, the growth in the test with SR leukemia was 31.6%; in the test with RPMI-8226 leukemia, 26.6%; in the test with OVCAR-8 ovarian, 61%; in the test with OVCAR-5 ovarian, 100%; in the test on OVCAR-4 ovarian it was 81.7%; in the test on SK-OV-3 ovarian, 104%. In addition, the growth is 78.4% in the test with IGROV1 ovarian, 84.2% in the test on OVCAR-3 ovarian, 97.2% with HS 578T breast and 74.5% with NCI/ADR-RES ovarian.

As for `NC(Cc1ccc(O)c([N+](=O)[O-])c1)C(=O)O` (stereo not given), the growth was 89.1% in the test on SR leukemia; 95% in the test on RPMI-8226 leukemia; 103% in the test on OVCAR-8 ovarian; 107% with OVCAR-5 ovarian; 95.2% in the test on OVCAR-4 ovarian; 115% in the test on SK-OV-3 ovarian. Further, the growth was 85% in the test with IGROV1 ovarian, 105% in the test on OVCAR-3 ovarian, 98.4% in the test with HS 578T breast and 99% in the test with NCI/ADR-RES ovarian.

`O=C(Cn1cc(CSc2nc3ccccc3o2)nn1)Nc1ccc(F)cc1F`: the growth in the test with SR leukemia was 109%; with RPMI-8226 leukemia, 114%; in the test on OVCAR-8 ovarian, 103%; in the test with OVCAR-5 ovarian it was 110%; in the test with OVCAR-4 ovarian, 108%; with SK-OV-3 ovarian, 124%. Moreover, the growth with IGROV1 ovarian is 114%; with OVCAR-3 ovarian, 119%; in the test on HS 578T breast, 107%; with NCI/ADR-RES ovarian, 101%.

In the case of `O=C(NCCNc1nccc(Nc2ccc(S(=O)(=O)Nc3ccccn3)cc2)n1)c1cccc([N+](=O)[O-])c1`, the growth in the test on SR leukemia was 84.7%; in the test with RPMI-8226 leukemia it was 96.1%; with OVCAR-8 ovarian, 104%; with OVCAR-5 ovarian, 93%; in the test with OVCAR-4 ovarian it was 89.9%; in the test with SK-OV-3 ovarian it was 100%. Moreover, the growth was 106% with IGROV1 ovarian, 108% in the test on OVCAR-3 ovarian, 108% in the test with HS 578T breast and 104% with NCI/ADR-RES ovarian.

For the compound `O=C1/C(=C\c2ccc3nccnc3c2)SC(=S)N1CCc1ccc(O)cc1`, the growth with SR leukemia was 68.9%; in the test on RPMI-8226 leukemia, 68.2%; with OVCAR-8 ovarian, 98.4%; in the test with OVCAR-5 ovarian, 102%; in the test on OVCAR-4 ovarian, 88.1%; in the test on SK-OV-3 ovarian it was 113%. Moreover, the growth with IGROV1 ovarian is 94.1%; with OVCAR-3 ovarian, 101%; in the test with HS 578T breast, 94.3%; in the test with NCI/ADR-RES ovarian it was 101%.

In the case of `CC(C)c1ccc(C(=O)Nc2nc3ccc(O)c(CN(C)C)c3s2)cc1`, the growth in the test on SR leukemia was 32.9%; in the test on RPMI-8226 leukemia it was 70.1%; in the test with OVCAR-8 ovarian, 82.8%; in the test on OVCAR-5 ovarian, 70.1%; in the test with OVCAR-4 ovarian it was 74.4%; in the test on SK-OV-3 ovarian it was 90.8%. In addition, the growth in the test with IGROV1 ovarian was 80.7%; with OVCAR-3 ovarian, 91.3%; in the test on HS 578T breast, 86.8%; in the test on NCI/ADR-RES ovarian it was 87.8%.
